Source: ChEMBL document CHEMBL3988442, “University of Dundee, Small-Polar-MMV Screening Library” (2021)
About 13,000 (27%) of roughly 48,000 compounds showed an effect of 50% or more. The list shows a part of the results.

System: Wolbachia pipientis
Assay: Anti-Wolbachia Cell-Based Screen
Type: functional
Parameters: scale not given: in the data most compounds retested in dose-response had high values
Settings: 5 µM

| Structure (SMILES) | Percent Effect [%] |
| --- | --- |
| CN(C)S(=O)(=O)N1CCC(Oc2ccc(C#N)cn2)CC1 | -10.68 |
| O=S(=O)(NCCSc1nncn1C1CC1)c1ccccc1 | 13.46 |
| Cc1ccccc1C1(CNC(=O)N2CCC(CC(N)=O)CC2)CC1 | -8.106 |
| Cc1noc(C)c1CNC(=O)N1CCC(CN2CCC(C)CC2)CC1 | 0.5097 |
| Cc1cccc2c1nc1n2[C@@H](CNC(=O)CCC(=O)O)COC1 | -14.2 |
| CCOCC(O)CN1CCN(C(=O)c2cccc(OC)c2)CC1 (stereo not given) | 88.95 |
| CC(c1ccco1)N(C(=O)NCc1ccon1)C1CC1 (stereo not given) | 5.216 |
| Cc1nccc(-c2ccccc2)c1C(=O)N1CCC2(CC(=O)NC2=O)C1 (stereo not given) | -6.27 |
| O=C(O)C1CCCCN1C(=O)c1cccc(C(F)(F)F)c1 (stereo not given) | 1.382 |
| Cc1nc(C2CCCN2C(=O)COCCOc2ccccc2)no1 (stereo not given) | -5.15 |
| O=C(NCCc1cccs1)[C@]12COC[C@H]1CN(c1ncccn1)C2.O=C(O)C(F)(F)F | -26.22 |
| O=S(=O)(CC1CCOCC1)NCc1ncc(-c2ccccc2)o1 | -9.674 |
| Cc1cc(C2CCCN2Cc2ccc(S(=O)(=O)N(C)C)o2)on1 (stereo not given) | 125.1 |
| CC(C)c1ncc2c(n1)CN(c1ncnc3[nH]ccc13)CC2 | 96.63 |
| CCc1ncc(C(=O)NCCNC(=O)Cc2ccc(F)cc2)s1 | -2.58 |
| CC(C)(CNC(=O)C1CCCN(C(N)=O)C1)c1cccc(Cl)c1 (stereo not given) | -3.245 |
| O=C(NCCc1ccn(-c2ccccc2)n1)N1CCCC(CO)C1 (stereo not given) | 104.8 |
| Cc1cc(N2CCC(O)CC2)nc(C)n1 | 10.82 |
| CC(=O)Nc1nc2c(s1)C1(CCN(C)CC1)Nc1ccccc1S2 | 104.1 |
| Cc1ccc(N2CCN(C(=O)COc3ccccc3)CC2)nn1 | -10.88 |
| Cc1cc(C)c2c(N3CCN(CCN4CCOCC4)CC3)ncnc2n1 | 8.578 |
| N#Cc1cccc(NC(=O)N[C@H](CO)Cc2ccc(O)cc2)c1 | -17.39 |
| Cc1cccnc1C(=O)N1CCC(Cc2cnc3[nH]ccc3c2)CC1 | 75.79 |
| O=C(CCc1nc(Cl)n[nH]1)N1C[C@@H](CN2CCCCC2)[C@@H](CO)C1 | 12.3 |
| COc1ccc(Cl)cc1-c1cc(NC(=O)CNC(=O)C2CC2)[nH]n1 | -9.759 |

| Structure (SMILES) | Percent Effect [%] |
| --- | --- |
| O=C1[C@@H]2CCN(CC3CC3)C[C@@H]2OCCN1c1ccsc1 | -4.722 |
| CC1CN(c2ncnc3ccccc23)CCO1 (stereo not given) | -1.794 |
| Cc1ccc(CN2CCC3(CC2)CCN(C(=O)c2cccnc2)C3)o1.O=C(O)C(F)(F)F | 93.46 |
| Cc1cnc(N)nc1N1CCN(CCCO)CC1 | -5.518 |
| CC(C(=O)NCC(C)(C)c1ccc(Br)cc1)n1cncn1 (stereo not given) | 77.11 |
| COC(=O)N1CCC(Nc2cccc(F)c2C(C)=O)C1 (stereo not given) | 18.09 |
| O=C(Cc1ccccc1)N1CCn2cc(Cn3cncn3)nc2C1 | 14.97 |
| COc1ccc2c(C)c(C(=O)NC3CCN(S(C)(=O)=O)CC3)oc2c1 | 1.038 |
| Cn1ccc2ccnc(CC3CN(C(=O)C4CCC(F)(F)CC4)C3)c21 | -0.631 |
| Cc1nc(CN2CCCC(N(C)CCc3cccs3)C2)no1 (stereo not given) | 6.086 |
| O=C(NCC1CCCO1)Nc1nnc(C(F)(F)F)s1 (stereo not given) | 131.1 |
| CCN(C(=O)CN1CCN(CC(C)O)CC1)C1=CCCCC1 (stereo not given) | -11.46 |
| O=C(N1CCCC1)N1CCC2(CC1)CN(c1cccnc1)C(=O)CO2.O=C(O)C(F)(F)F | 93.48 |
| O=C(O)CSc1nnc(-c2ccco2)n1-c1ccccc1C(F)(F)F | -16 |
| O=C(NC[C@H]1OC[C@@H](NC2CCC(F)(F)CC2)[C@@H]1O)c1ccccc1 | -10.21 |
| CCn1nc(CC(C)C)cc1C(=O)NCc1c(C)cc(C)nc1OC | 140.7 |
| Cc1cc2cc(C(=O)N3CCN(CCO)[C@@H]4CS(=O)(=O)C[C@@H]43)ccc2o1 | -0.6581 |
| Cn1cc(C2CC3(CCN(C(=O)c4cccs4)CC3)NC2=O)cn1 (stereo not given) | 3.208 |
| O=C(c1ccncc1)N1CCC2(CC1)CCN(C(=O)c1cccnc1)C2 | 102.3 |
| O=C(NC1CCCN(c2ccc(OC(F)F)cc2)C1)c1cnccn1 (stereo not given) | -2.478 |
| NS(=O)(=O)CCNC(=O)c1ccc(-c2ccc(F)cc2)cc1F | -11.53 |
| Cc1cc(CNc2cncc(C(=O)N(C)C)n2)c2[nH]c(C)c(C)c2c1 | 5.027 |
| COCC(=O)N1CCC(Cc2nccnc2-c2c(C)n[nH]c2C)C1 (stereo not given) | 109.3 |
| COc1ccc(Cn2c(=O)n(C)c(=O)c3sccc32)cc1 | 5.606 |
| CC1c2ccc(F)cc2CCN1C(=O)c1[nH]c(=O)[nH]c(=O)c1N (stereo not given) | 98.7 |

| Structure (SMILES) | Percent Effect [%] |
| --- | --- |
| Cn1cc(C(=O)N2CCCC(c3cnccn3)C2)cn1 (stereo not given) | 131 |
| COC(=O)c1ccc(N2CCC(c3ccccc3)CC2)nn1 | -9.28 |
| CN(Cc1nnc(C2CC2)n1C)C1CCN(Cc2ccncc2)C1 (stereo not given) | 97.4 |
| CN(C)C[C@@H]1CCC[C@@H]2CN(c3ncccn3)C[C@@H]21.O=C(O)C(F)(F)F | 2.797 |
| Cc1ccc(CN2CC[C@H]3[C@H]2CCN3S(=O)(=O)C2CC2)cc1.O=C(O)C(F)(F)F | -0.5114 |
| Cc1nccn1CCCN1CCCC(c2nccn2CC2CCC2)C1 (stereo not given) | 94.54 |
| Cc1nccn1CC1CCCN(C(=O)c2cnn(C)c2)C1 (stereo not given) | 93.77 |
| CCc1cnc(N2CC[C@@H]3CN(C(C)=O)CCO[C@@H]3C2)nc1 | 6.886 |
| O=C(COc1ccc(F)cc1)N1CCO[C@H]2[C@@H](OCC3CC3)CC[C@@H]21 | 107 |
| CCC(=O)Nc1ccc(C(C)Nc2nc3c(cnn3C)c(=O)[nH]2)cc1 (stereo not given) | -8.968 |
| CC(C)NC(=O)NC[C@H]1OC[C@@H](NCc2cccs2)[C@@H]1O | 11.97 |
| CN(C)Cc1cc(=O)n2c(n1)CN(C(=O)Cc1cccs1)CCC2.O=C(O)C(F)(F)F | 4.562 |
| Cc1ccc(CN2CC[C@H](c3nnc(COc4ccc(F)cc4)o3)C2)o1 | -1.742 |
| CCNC(=O)NCc1ccnc(N(C)C)n1 | -21.64 |
| COc1ccc([C@@H]2CN(c3cc(C(=O)O)ccn3)C[C@H]2N(C)C)cc1 | -11.81 |
| Cc1cc(C(=O)N2CCC3(CCCN(CC4CC4)C3=O)C2)c(C)n1C (stereo not given) | -3.042 |
| Cc1nc(NC(=O)N2CCCC(C(F)(F)F)C2)nn1C (stereo not given) | -33.51 |
| O=C(CCc1cscn1)N1CCCC(n2ccnc2)C1 (stereo not given) | -7.112 |
| O=C(CC1CCCC1)N1CCC(c2nnc(-c3ccccn3)o2)CC1 | 116.1 |
| O=C(NCc1ccccc1CN1CCCCC1)Nc1nncs1 | -2.637 |
| CC(C)n1cnc2c1C(C(=O)N1CCOCC1)N(CC1CC1)CC2.O=C(O)C(F)(F)F (stereo not given) | -10.07 |
| O=C1Nc2ccccc2CN(CC2CCCC2)C12CCNC2 (stereo not given) | 101.1 |
| CCOc1cccc(NS(=O)(=O)c2cc(C(=O)O)cs2)c1 | 19.91 |
| Fc1ccc(-c2c[nH]c([C@@H]3COCCN3)n2)cc1 | -3.188 |
| Cn1nc(Cn2ccnc2)c2c1CN(C(=O)c1ccoc1)C2.O=C(O)C(F)(F)F | -63.76 |
